Results: the supplement of paper PMC11732987, “Enantioselective OTUD7B fragment discovery through chemoproteomics screening and high-throughput optimisation” (Communications Chemistry, 2025)

How the values were obtained:
Assay in all cases: log2 ratio of Biotin-Ahx-Ub-VS probe labelling (fragment/DMSO); higher = less target engagement (more negative = stronger competition), active = hit call of the paper (q ≤ 0.05, log2 ratio ≤ -1)
Settings in all cases: compound concentration: 200 uM; treatment time: 3 h
USP34 = USP34 (UniProt Q70CQ2)
Chain of USP34 (Q70CQ2 whole entry, the tested form may be a part): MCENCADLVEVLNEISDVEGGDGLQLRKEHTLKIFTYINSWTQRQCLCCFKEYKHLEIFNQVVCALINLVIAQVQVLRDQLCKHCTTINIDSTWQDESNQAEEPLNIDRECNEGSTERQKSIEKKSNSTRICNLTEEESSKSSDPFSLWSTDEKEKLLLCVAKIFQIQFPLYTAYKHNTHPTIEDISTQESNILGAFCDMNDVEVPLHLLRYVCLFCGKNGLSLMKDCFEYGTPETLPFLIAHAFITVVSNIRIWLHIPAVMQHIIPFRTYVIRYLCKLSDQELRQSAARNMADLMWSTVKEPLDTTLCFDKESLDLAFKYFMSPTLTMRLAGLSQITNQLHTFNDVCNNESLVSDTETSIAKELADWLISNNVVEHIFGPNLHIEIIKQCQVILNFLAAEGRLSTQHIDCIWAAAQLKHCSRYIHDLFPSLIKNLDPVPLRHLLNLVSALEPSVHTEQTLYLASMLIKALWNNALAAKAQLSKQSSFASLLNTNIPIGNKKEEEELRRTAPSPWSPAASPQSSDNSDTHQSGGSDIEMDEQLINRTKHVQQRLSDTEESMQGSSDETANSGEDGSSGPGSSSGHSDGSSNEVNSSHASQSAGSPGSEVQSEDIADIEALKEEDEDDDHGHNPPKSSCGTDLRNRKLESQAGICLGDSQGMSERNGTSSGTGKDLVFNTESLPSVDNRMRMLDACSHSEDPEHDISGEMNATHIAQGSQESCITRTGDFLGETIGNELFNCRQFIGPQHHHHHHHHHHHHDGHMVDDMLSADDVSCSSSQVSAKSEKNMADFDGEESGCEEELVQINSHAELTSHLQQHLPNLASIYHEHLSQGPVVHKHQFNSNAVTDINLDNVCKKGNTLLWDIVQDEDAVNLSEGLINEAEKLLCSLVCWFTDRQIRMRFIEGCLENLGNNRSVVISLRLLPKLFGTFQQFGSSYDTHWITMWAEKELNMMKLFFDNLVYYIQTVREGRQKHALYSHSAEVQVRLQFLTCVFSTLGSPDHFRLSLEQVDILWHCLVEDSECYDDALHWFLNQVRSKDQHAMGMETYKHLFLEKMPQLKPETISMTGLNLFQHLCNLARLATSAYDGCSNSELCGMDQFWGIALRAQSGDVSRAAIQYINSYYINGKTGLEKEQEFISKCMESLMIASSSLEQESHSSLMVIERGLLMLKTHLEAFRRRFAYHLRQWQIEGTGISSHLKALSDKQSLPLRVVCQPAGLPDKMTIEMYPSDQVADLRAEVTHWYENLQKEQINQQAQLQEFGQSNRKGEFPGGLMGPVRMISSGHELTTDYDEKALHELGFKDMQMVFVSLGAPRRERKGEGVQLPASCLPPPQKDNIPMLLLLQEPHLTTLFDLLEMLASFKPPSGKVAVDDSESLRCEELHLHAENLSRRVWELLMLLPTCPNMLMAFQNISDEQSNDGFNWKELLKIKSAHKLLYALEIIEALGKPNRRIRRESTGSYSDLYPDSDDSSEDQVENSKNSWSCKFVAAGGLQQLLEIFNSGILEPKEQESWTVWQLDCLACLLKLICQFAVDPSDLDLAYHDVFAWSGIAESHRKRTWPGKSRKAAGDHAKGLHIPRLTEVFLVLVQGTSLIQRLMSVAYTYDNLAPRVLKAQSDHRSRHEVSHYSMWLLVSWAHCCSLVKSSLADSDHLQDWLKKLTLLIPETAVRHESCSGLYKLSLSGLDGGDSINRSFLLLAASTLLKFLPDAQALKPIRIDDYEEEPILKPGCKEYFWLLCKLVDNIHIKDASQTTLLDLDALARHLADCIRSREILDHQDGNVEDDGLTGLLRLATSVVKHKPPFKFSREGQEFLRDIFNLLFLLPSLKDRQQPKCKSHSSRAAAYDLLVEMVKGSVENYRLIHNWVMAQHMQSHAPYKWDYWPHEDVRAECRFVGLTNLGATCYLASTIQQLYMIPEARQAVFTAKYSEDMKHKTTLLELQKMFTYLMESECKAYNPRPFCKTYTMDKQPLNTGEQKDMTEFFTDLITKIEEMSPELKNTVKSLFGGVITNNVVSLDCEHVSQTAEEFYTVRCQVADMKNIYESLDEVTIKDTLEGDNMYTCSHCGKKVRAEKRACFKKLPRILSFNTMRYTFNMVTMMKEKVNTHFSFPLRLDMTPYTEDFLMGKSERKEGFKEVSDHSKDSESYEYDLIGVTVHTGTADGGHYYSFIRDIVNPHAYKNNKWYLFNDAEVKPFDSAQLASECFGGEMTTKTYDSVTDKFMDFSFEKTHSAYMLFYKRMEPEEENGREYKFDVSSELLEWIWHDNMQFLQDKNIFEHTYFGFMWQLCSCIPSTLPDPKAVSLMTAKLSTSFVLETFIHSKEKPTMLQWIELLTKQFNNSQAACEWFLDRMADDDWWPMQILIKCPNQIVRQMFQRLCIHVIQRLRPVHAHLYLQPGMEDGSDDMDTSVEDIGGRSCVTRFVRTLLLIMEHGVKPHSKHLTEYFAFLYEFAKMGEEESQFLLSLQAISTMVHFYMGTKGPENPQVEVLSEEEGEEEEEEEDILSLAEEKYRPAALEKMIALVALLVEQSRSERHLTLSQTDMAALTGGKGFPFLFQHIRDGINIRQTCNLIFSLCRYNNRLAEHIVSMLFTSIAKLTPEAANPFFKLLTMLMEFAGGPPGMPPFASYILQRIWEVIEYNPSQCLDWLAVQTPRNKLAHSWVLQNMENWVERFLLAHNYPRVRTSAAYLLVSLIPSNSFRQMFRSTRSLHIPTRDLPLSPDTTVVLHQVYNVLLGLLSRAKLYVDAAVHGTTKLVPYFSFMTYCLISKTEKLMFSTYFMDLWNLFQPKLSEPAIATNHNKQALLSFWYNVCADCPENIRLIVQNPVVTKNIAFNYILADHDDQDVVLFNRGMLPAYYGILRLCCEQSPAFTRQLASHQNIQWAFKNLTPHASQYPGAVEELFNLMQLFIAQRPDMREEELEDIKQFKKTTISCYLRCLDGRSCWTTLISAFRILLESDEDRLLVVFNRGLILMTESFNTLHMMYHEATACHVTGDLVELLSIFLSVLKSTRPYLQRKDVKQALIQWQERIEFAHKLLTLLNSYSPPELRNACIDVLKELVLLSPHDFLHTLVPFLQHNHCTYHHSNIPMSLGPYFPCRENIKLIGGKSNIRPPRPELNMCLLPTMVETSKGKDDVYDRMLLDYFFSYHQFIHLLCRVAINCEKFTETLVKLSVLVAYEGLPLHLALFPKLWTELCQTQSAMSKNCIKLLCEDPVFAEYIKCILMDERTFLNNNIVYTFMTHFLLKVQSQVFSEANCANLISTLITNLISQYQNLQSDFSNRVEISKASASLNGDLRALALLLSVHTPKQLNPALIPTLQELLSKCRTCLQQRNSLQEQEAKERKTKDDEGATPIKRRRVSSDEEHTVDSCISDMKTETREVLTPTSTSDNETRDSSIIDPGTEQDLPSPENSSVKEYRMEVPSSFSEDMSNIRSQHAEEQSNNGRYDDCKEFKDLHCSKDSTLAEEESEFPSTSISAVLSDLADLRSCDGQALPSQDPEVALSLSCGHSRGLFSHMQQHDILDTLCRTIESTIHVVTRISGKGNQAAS
Outline: (§1)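 Each value is an average log2 ratio of fragment to vehicle, tested by unpaired t-test. The underlying Spectronaut label-free quantities were global-median-normalised, and only proteins with ≥2 unique peptides were included. Triplicate HEK293T lysate samples (495 µg) were exposed to fragment at 200 µM or vehicle for 3 h, then to Biotin-Ahx-Ub-VS at 0.5 µM final for 1 h, before NeutrAvidin enrichment of labelled DUBs, LysC and trypsin digestion, and diaPASEF LC-MS/MS.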

USP36 = target: T1, USP36 (UniProt Q9P275)
T1 sequence (whole entry): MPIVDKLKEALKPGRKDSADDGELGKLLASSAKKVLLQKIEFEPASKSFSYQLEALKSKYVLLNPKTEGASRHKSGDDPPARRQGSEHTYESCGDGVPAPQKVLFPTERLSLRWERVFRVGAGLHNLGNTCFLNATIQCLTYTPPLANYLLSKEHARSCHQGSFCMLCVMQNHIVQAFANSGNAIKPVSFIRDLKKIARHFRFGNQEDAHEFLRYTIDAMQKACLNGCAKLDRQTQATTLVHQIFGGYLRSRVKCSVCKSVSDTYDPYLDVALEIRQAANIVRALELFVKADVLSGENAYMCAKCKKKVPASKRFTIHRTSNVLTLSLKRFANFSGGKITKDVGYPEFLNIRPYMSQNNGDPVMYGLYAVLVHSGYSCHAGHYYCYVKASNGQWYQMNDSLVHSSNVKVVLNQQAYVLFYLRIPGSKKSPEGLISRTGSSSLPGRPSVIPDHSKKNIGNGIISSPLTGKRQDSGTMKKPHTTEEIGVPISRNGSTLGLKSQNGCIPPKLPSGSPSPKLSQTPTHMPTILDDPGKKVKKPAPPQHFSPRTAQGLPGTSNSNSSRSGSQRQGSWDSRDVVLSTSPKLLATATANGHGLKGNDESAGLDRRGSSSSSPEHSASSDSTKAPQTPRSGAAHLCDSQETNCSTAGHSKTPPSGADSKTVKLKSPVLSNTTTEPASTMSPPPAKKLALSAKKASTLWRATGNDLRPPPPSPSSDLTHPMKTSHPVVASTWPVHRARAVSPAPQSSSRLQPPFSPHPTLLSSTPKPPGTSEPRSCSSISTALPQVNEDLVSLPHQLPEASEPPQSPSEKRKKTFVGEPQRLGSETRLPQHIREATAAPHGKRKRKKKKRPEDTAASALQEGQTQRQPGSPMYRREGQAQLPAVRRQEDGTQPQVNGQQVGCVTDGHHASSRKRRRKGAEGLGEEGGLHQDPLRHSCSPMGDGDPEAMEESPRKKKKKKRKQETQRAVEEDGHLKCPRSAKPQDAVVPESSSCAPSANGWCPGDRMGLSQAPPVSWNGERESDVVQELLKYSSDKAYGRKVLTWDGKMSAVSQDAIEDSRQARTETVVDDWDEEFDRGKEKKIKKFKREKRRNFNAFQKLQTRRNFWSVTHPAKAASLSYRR
Outline: as §1

USP38 = target: T2, USP38 (UniProt Q8NB14)
T2 sequence (whole entry): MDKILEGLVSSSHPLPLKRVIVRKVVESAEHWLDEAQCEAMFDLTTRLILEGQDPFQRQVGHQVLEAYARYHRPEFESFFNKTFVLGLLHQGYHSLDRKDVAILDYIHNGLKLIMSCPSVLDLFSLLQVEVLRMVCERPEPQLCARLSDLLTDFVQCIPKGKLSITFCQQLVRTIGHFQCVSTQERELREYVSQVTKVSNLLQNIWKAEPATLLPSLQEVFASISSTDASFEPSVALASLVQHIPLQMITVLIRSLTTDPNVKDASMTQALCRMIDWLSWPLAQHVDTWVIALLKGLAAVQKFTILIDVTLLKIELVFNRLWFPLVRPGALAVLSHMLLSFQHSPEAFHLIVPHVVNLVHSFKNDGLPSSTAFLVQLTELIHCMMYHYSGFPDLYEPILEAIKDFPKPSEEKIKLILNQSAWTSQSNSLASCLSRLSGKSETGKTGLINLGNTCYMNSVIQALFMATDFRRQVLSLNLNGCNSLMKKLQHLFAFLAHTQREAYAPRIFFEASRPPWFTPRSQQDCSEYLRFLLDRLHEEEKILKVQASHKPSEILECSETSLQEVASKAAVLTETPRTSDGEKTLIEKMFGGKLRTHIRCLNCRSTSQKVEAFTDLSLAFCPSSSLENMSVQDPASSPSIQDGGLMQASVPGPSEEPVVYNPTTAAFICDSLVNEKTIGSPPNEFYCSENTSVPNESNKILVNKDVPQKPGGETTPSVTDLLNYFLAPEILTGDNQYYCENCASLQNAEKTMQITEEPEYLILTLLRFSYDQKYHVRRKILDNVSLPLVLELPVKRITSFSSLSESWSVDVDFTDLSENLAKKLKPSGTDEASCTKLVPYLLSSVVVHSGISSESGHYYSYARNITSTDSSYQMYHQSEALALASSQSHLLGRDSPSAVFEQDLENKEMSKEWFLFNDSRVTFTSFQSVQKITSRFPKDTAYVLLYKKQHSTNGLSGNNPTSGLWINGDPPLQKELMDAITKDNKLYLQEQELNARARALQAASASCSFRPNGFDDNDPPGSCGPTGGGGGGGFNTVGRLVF
Outline: as §1

USP39 = target: T3, USP39 (UniProt Q53GS9)
T3 sequence (whole entry): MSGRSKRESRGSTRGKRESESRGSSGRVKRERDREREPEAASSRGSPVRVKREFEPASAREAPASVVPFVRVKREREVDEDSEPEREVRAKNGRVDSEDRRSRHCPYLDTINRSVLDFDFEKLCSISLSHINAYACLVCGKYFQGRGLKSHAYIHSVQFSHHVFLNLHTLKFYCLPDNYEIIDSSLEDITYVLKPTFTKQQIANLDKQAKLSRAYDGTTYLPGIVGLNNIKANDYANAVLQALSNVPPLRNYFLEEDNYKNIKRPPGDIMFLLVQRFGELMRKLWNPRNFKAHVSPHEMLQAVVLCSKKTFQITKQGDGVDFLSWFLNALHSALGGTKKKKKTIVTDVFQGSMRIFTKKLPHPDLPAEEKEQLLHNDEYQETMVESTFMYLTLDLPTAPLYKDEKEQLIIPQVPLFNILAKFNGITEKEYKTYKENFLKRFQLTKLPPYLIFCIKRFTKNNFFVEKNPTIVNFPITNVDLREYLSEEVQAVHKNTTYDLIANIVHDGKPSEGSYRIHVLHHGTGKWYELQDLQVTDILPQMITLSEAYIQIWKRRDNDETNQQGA
Outline: as §1

USP4 = target: T4, USP4 (UniProt Q13107)
T4 sequence (whole entry): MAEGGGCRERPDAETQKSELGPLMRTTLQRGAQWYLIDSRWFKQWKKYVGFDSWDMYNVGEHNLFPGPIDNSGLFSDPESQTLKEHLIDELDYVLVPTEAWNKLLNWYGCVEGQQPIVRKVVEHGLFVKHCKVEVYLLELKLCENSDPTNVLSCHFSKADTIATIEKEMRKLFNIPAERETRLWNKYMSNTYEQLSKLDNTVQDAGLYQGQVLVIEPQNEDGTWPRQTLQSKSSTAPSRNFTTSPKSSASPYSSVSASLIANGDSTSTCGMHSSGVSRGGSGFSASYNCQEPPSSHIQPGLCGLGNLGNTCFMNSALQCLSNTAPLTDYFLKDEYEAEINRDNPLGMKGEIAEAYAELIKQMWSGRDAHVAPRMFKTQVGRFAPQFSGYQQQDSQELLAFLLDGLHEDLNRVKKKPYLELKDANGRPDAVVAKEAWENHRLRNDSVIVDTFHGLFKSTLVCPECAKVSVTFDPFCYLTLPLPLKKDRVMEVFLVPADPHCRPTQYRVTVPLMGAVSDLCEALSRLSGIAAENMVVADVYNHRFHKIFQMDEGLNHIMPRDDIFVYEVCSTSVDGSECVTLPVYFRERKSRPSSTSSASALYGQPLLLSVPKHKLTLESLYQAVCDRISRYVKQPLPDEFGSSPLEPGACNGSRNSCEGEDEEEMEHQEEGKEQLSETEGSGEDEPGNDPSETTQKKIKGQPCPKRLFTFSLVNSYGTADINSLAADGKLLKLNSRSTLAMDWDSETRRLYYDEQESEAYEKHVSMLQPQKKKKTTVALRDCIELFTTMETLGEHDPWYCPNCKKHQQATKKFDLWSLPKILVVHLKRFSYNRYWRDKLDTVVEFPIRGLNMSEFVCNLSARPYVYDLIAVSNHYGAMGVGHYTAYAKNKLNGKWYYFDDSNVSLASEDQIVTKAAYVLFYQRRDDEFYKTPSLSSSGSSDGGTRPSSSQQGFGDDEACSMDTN
Outline: as §1

Measured: log2 ratio of Biotin-Ahx-Ub-VS probe labelling

Cc1ncc2c(n1)CCN(C(=O)CCl)C2
inactive: USP34 -0.14 | USP36 -0.0392 | USP38 -0.067 | USP39 0.0209 | USP4 -0.35
